# Source: the supplement of paper PMC9023506
# Structures can show the parent of a compound that is named as a salt.
# Tested on: Danio rerio larvae (5 dpf)
# Test: activity during period 15 (no stimuli), difference vs DMSO (percentage points (treated minus DMSO)); higher = more of the behaviour than the DMSO vehicle control
# Settings: 10 µM; exposure time: 3 h pre-incubation + 3 h imaging
# Experimental: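 5-dpf wild-type zebrafish larvae were imaged in 96-well plates. They were treated with 190 Tocris FDA-approved drugs at 10 µM (1 µl/ml DMSO) for 3 h before and 3 h during imaging at 28.5 °C, 48 larvae per drug. Automated image analysis gave % time moving and optomotor responses. Values are drug group mean minus DMSO vehicle mean (n=844), in percentage points, for 10 behaviours.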
row,Structure (SMILES),activity during period 15
1,CN(C)CCc1c[nH]c2ccc(C[C@H]3COC(=O)N3)cc12 [Zolmitriptan],2.6
2,CCCCCCCN(CC)CCCC(O)c1ccc(NS(C)(=O)=O)cc1 (stereo not given) [Ibutilide hemifumarate],-10
3,N#Cc1ccc(C(c2ccc(C#N)cc2)n2cncn2)cc1 [Letrozole],0.514
4,CC(C)c1ccc2oc3nc(N)c(C(=O)O)cc3c(=O)c2c1 [Amlexanox],7.93
5,CCC(=O)O[C@]1(C(=O)SCF)[C@H](C)C[C@H]2[C@@H]3C[C@H](F)C4=CC(=O)C=C[C@]4(C)[C@@]3(F)[C@@H](O)C[C@@]21C [Fluticasone propionate],8.18
6,Cc1cn([C@H]2C=C[C@@H](CO)O2)c(=O)[nH]c1=O [Stavudine],-0.445
7,COc1ccccc1OCC(O)CN1CCN(CC(=O)Nc2c(C)cccc2C)CC1 (stereo not given) [Ranolazine dihydrochloride],3.22
8,CN1CC(=O)N2[C@H](c3ccc4c(c3)OCO4)c3[nH]c4ccccc4c3C[C@@H]2C1=O [Tadalafil],-1.47
9,Cn1nnc2c(C(N)=O)ncn2c1=O [Temozolomide],2.03
10,COc1ccc(Cl)cc1C(=O)NCCc1ccc(S(=O)(=O)NC(=O)NC2CCCCC2)cc1 [Glibenclamide],-4.16
11,CS(=O)(=O)CCNCc1ccc(-c2ccc3ncnc(Nc4ccc(OCc5cccc(F)c5)c(Cl)c4)c3c2)o1 [Lapatinib],-13.3
12,Cc1ccccc1C(=O)Nc1ccc(C(=O)N2CCCC(O)c3cc(Cl)ccc32)c(C)c1 (stereo not given) [Tolvaptan],-8.09
13,CCCCC1=NC2(CCCC2)C(=O)N1Cc1ccc(-c2ccccc2-c2nnn[nH]2)cc1 [Irbesartan],5.68
14,O=C(Nc1c(Cl)cncc1Cl)c1ccc(OC(F)F)c(OCC2CC2)c1 [Roflumilast],-9.33
15,CN/C(=N\CCSCc1nc[nH]c1C)NC#N [Cimetidine],-5.2
16,CN(CCOc1ccc(CC2SC(=O)NC2=O)cc1)c1ccccn1 (stereo not given) [Rosiglitazone],7.42
17,OCCOCCN1CCN(C2=Nc3ccccc3Sc3ccccc32)CC1 [Quetiapine hemifumarate],16.8
18,CCOC(=O)C1=C(C)NC(C)=C(C(=O)OC)C1c1cccc(Cl)c1Cl (stereo not given) [Felodipine],-11.6
19,CNC(=O)c1cc(Oc2ccc(NC(=O)Nc3ccc(Cl)c(C(F)(F)F)c3)cc2)ccn1 [Sorafenib],8.65
20,CC(C)(C)NC(=O)[C@@H]1C[C@@H]2CCCC[C@@H]2CN1C[C@@H](O)[C@H](Cc1ccccc1)NC(=O)[C@H](CC(N)=O)NC(=O)c1ccc2ccccc2n1 [Saquinavir mesylate],-12.8

row,Structure (SMILES),activity during period 15
1,COc1c(C)c2c(c(O)c1C/C=C(\C)CCC(=O)OCCN1CCOCC1)C(=O)OC2 [Mycophenolate mofetil],-0.943
2,COc1ccccc1Oc1c(NS(=O)(=O)c2ccc(C(C)(C)C)cc2)nc(-c2ncccn2)nc1OCCO [Bosentan],-4.44
3,CCCc1nn(C)c2c(=O)[nH]c(-c3cc(S(=O)(=O)N4CCN(C)CC4)ccc3OCC)nc12 [Sildenafil citrate],-20.2
4,O=C(c1ccc(OCCN2CCCCC2)cc1)c1c(-c2ccc(O)cc2)sc2cc(O)ccc12 [Raloxifene hydrochloride],-8.58
5,CC(C)c1nc(CN(C)C(=O)N[C@H](C(=O)N[C@@H](Cc2ccccc2)C[C@H](O)[C@H](Cc2ccccc2)NC(=O)OCc2cncs2)C(C)C)cs1 [Ritonavir],-8.67
6,CC/C(=C(\c1ccccc1)c1ccc(OCCN(C)C)cc1)c1ccccc1 [Tamoxifen citrate],20.1
7,NS(=O)(=O)Cc1noc2ccccc12 [Zonisamide],-7.11
8,Clc1ccc2nsnc2c1NC1=NCCN1 [Tizanidine hydrochloride],-20.8
9,N[C@@H]1[C@H]2CN(c3nc4c(cc3F)c(=O)c(C(=O)O)cn4-c3ccc(F)cc3F)C[C@@H]12 [Trovafloxacin mesylate],2.91
10,Cc1nc(Nc2ncc(C(=O)Nc3c(C)cccc3Cl)s2)cc(N2CCN(CCO)CC2)n1 [Dasatinib],-15.1
11,OCc1cc(C(O)CNCCCCCCOCCCCc2ccccc2)ccc1O (stereo not given) [Salmeterol xinafoate],23.9
12,CCc1c2c(nc3ccc(OC(=O)N4CCC(N5CCCCC5)CC4)cc13)-c1cc3c(c(=O)n1C2)COC(=O)[C@]3(O)CC,-8.3
13,OC(CNCC(O)C1CCc2cc(F)ccc2O1)C1CCc2cc(F)ccc2O1 (stereo not given) [Nebivolol hydrochloride],14
14,CC(C)c1nc(N(C)S(C)(=O)=O)nc(-c2ccc(F)cc2)c1/C=C/[C@@H](O)C[C@@H](O)CC(=O)O [Rosuvastatin calcium],15.5
15,CC1(C)O[C@@H]2[C@@H](CO[C@@]3(COS(N)(=O)=O)OC(C)(C)O[C@@H]23)O1 [Topiramate],3.85
16,C[C@]12CC[C@@H]3c4ccc(O)cc4C[C@@H](CCCCCCCCC[S+]([O-])CCCC(F)(F)C(F)(F)F)[C@H]3[C@@H]1CC[C@@H]2O (stereo not given in full),4.53
17,Cc1c(-c2ccc(O)cc2)n(Cc2ccc(OCCN3CCCCCC3)cc2)c2ccc(O)cc12 [Bazedoxifene acetate],-15.7
18,CC(=O)O[C@H]1C(=O)[C@@]2(C)[C@H]([C@H](OC(=O)c3ccccc3)[C@]3(O)C[C@H](OC(=O)[C@H](O)[C@@H](NC(=O)c4ccccc4)c4ccccc4)C(C)=C1C3(C)C)[C@]1(OC(C)=O)CO[C@@H]1C[C@@H]2O [Taxol],-4.11
19,NS(=O)(=O)c1cc2c(cc1Cl)NC(C1CC3C=CC1C3)NS2(=O)=O (stereo not given) [Cyclothiazide],3.93
20,Cc1ccc(NC(=O)c2ccc(CN3CCN(C)CC3)cc2)cc1Nc1nccc(-c2cccnc2)n1 [Imatinib mesylate],-11.6
